# What was measured:
# [1] = target: Ribosomal protein S6 kinase alpha-1 (Homo sapiens) (UniProt Q15418); details: at 1 µM
# [2] = target: Ribosomal protein S6 kinase alpha-1 (Homo sapiens) (UniProt Q15418); details: at 10 µM
# [3] = target: Ribosomal protein S6 kinase alpha-3 (Homo sapiens) (UniProt P51812); details: at 1 µM
# [4] = target: Ribosomal protein S6 kinase alpha-3 (Homo sapiens) (UniProt P51812); details: at 10 µM
# [5] = target: Ribosomal protein S6 kinase alpha-2 (Homo sapiens) (UniProt Q15349); details: at 1 µM
# [6] = target: Ribosomal protein S6 kinase alpha-2 (Homo sapiens) (UniProt Q15349); details: at 10 µM
# [7] = target: Ribosomal protein S6 kinase alpha-6 (Homo sapiens) (UniProt Q9UK32); details: at 1 µM
# [8] = target: Ribosomal protein S6 kinase alpha-6 (Homo sapiens) (UniProt Q9UK32); details: at 10 µM
# [9] = target: Mitogen-activated protein kinase 14 (Homo sapiens) (UniProt Q16539); details: at 1 µM
# [10] = target: Mitogen-activated protein kinase 14 (Homo sapiens) (UniProt Q16539); details: at 10 µM
# Sequence of Ribosomal protein S6 kinase alpha-6 (Homo sapiens) (Q9UK32 whole entry): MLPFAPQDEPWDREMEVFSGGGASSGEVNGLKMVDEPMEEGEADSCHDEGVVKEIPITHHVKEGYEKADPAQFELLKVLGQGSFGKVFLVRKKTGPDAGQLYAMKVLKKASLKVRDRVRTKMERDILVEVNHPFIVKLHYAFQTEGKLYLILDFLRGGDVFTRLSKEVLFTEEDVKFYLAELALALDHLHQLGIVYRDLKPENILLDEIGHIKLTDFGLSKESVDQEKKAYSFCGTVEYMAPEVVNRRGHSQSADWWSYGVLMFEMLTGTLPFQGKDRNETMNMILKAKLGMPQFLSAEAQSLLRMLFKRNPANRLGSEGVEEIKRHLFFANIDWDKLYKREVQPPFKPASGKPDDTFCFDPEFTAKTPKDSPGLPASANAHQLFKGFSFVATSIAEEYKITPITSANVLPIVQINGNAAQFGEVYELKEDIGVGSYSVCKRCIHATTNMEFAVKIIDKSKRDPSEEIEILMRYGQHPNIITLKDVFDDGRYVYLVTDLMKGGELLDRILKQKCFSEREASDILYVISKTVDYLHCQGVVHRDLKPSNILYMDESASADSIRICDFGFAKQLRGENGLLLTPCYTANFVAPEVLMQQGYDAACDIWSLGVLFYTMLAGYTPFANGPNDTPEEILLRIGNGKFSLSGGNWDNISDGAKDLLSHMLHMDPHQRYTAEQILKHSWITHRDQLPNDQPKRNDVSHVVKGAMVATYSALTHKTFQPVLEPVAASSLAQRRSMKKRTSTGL
# Sequence of Mitogen-activated protein kinase 14 (Homo sapiens) (Q16539 whole entry): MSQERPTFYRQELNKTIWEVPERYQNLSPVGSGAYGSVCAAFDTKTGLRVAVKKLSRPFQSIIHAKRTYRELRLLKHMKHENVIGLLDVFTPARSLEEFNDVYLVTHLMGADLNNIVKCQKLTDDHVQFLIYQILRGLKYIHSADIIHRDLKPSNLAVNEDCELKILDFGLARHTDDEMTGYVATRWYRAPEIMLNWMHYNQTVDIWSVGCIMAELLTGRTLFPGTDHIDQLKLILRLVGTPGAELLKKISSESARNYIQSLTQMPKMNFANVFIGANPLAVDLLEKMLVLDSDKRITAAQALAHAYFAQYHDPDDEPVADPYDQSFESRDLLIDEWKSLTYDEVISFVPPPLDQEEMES
# Sequence of Ribosomal protein S6 kinase alpha-3 (Homo sapiens) (P51812 whole entry): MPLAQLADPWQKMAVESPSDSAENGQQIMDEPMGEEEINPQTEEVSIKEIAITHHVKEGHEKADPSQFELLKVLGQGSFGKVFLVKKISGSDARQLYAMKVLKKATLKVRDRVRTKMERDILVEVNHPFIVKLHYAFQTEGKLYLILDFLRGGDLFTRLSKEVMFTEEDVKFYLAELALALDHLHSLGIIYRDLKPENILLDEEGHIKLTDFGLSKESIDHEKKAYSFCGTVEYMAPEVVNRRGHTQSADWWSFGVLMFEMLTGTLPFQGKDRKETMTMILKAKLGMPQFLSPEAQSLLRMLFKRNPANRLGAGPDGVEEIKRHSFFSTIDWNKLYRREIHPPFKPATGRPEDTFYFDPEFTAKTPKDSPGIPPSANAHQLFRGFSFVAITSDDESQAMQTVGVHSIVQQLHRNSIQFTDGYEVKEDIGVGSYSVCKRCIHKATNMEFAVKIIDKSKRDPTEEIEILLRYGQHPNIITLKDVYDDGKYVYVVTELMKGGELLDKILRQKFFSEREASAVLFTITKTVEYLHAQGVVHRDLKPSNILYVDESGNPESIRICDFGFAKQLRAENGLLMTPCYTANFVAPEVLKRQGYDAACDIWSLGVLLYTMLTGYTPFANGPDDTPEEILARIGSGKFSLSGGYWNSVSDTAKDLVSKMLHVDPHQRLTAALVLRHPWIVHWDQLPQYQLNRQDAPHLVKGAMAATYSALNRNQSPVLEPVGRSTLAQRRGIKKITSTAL
# Sequence of Ribosomal protein S6 kinase alpha-1 (Homo sapiens) (Q15418 whole entry): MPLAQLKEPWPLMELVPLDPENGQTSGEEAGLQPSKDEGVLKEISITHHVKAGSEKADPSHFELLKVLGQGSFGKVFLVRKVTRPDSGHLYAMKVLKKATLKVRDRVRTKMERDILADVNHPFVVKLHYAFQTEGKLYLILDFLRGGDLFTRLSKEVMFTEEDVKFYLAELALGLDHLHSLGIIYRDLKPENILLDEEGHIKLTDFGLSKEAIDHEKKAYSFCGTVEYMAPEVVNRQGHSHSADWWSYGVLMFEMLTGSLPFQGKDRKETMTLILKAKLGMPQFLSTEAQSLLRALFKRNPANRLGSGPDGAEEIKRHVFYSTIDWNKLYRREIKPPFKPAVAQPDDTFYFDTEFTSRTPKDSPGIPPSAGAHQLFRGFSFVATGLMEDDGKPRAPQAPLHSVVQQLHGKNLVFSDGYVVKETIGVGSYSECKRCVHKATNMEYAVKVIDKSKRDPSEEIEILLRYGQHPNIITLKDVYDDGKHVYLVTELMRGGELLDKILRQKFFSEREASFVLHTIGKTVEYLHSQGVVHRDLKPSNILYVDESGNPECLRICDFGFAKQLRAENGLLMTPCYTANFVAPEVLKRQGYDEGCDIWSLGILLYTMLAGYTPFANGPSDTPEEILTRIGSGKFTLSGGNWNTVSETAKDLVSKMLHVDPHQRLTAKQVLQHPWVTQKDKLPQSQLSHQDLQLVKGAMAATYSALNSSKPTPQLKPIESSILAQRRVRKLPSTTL
# Sequence of Ribosomal protein S6 kinase alpha-2 (Homo sapiens) (Q15349 whole entry): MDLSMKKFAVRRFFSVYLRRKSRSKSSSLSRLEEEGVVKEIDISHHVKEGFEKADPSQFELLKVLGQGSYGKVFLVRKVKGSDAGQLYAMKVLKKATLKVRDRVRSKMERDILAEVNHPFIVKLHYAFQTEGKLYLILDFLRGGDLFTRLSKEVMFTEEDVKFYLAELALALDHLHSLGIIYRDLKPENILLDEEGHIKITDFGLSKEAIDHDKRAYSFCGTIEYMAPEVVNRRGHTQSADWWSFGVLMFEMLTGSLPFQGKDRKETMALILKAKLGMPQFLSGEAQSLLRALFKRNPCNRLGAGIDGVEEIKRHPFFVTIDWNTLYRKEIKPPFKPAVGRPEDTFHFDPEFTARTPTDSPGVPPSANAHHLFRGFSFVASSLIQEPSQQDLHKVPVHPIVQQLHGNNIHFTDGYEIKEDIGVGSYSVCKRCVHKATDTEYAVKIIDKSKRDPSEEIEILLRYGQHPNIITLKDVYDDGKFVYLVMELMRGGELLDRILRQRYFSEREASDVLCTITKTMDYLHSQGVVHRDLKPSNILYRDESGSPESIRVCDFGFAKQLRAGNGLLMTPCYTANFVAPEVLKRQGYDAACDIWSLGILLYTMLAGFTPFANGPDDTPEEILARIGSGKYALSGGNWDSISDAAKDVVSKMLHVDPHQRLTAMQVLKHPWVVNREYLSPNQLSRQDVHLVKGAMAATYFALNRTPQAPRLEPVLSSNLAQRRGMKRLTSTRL
SMILES,residual activity [1] [%],residual activity [2] [%],residual activity [3] [%],residual activity [4] [%],residual activity [5] [%],residual activity [6] [%],residual activity [7] [%],residual activity [8] [%],residual activity [9] [%],residual activity [10] [%]
CN(C)S(=O)(=O)c1ccc2c(c1)/C(=C/c1cc3c([nH]1)CCCC3)C(=O)N2,95,95,61,42,36,17,84,89,87,86
O=c1cc(N2CCNCC2)oc2c(-c3ccccc3)cccc12,124,96,51,36,,104,,89,101,98
O=C(c1cc2cc(O)ccc2[nH]1)c1cc2cc(O)ccc2[nH]1,40,9,30,4,13,2,26,10,75,73
CC(C)c1nn(-c2c(Cl)cccc2Cl)c2nc(Cc3ccc(OCCO)cc3)[nH]c(=O)c12,105,56,46,29,88,47,71,49,92,82
COc1cc2nccc(Oc3ccc(NC(=O)Nc4cc(C)on4)c(Cl)c3)c2cc1OC,105,77,60,35,,,99,,,
Oc1cccc(-c2nc(N3CCOCC3)c3oc4ncccc4c3n2)c1,141,98,70,64,,,,,,
CCCCc1c(-c2ccc(OC)cc2)[nH]c2nccnc12,122,109,55,52,70,70,89,100,,
COc1ccc(COc2ccc(Cc3cnc(N)nc3N)cc2OC)cc1,131,109,64,64,,71,110,116,,99
O=C1Nc2ccc(Cl)cc2/C1=C/c1cc(Cl)c(O)c(Cl)c1,94,29,68,20,88,36,77,55,54,10
Cn1c2ccccc2c2c3c(c4c5ccccc5n(CCC#N)c4c21)CNC3=O,7,4,1,1,0,-1,4,4,,
O=C1NC(=O)c2c1c1c3ccccc3[nH]c1n1cncc21,58,43,57,24,33,15,37,36,93,87
COc1cc2c(cc1OC)-c1n[nH]c(Nc3cccc(F)c3)c1C2,112,79,63,39,,63,105,,69,44
O=C1NC(=O)C(c2c[nH]c3ccccc23)=C1c1c[nH]c2ccccc12,22,3,27,3,5,0,9,1,98,73
CCCC(=O)Oc1ccc2[nH]c(C(=O)c3cc4ccccc4[nH]3)cc2c1,129,99,122,93,102,90,,,79,81
CCN(CC)CCNC(=O)c1c(C)[nH]c(/C=C2\C(=O)Nc3ccc(Cl)cc32)c1C,11,2,11,1,9,1,14,9,82,52
NC(=O)Nc1sc(-c2ccc(F)cc2)cc1C(N)=O,85,33,33,9,30,7,,,91,77
COc1ccc(CNC(=O)Nc2ncc([N+](=O)[O-])s2)cc1,136,109,,,,,,,,
O=c1cc(N2CCOCC2)oc2c1ccc1ccccc12,108,97,57,46,109,99,110,101,100,92
c1ccc(-c2cnc(Nc3ccc(OCCN4CCCC4)cc3)s2)cc1,121,66,56,36,,,72,58,,
CC(C)(C)n1nc(Cc2cccc3ccccc23)c2c(N)ncnc21,107,65,112,80,99,85,113,77,41,7
Nc1ncnc2[nH]nc(Nc3ccc(F)cc3)c12,106,64,42,24,59,17,48,30,78,47
Nc1nc(Nc2ccc(S(N)(=O)=O)cc2)nn1C(=O)c1c(F)cccc1F,28,8,32,8,19,4,27,2,,

SMILES,residual activity [1] [%],residual activity [2] [%],residual activity [3] [%],residual activity [4] [%],residual activity [5] [%],residual activity [6] [%],residual activity [7] [%],residual activity [8] [%],residual activity [9] [%],residual activity [10] [%]
O=S(=O)(NCCNC/C=C/c1ccc(Br)cc1)c1cccc2cnccc12,53,24,26,6,70,13,18,9,,
COc1ccc2c(c1)c(C1=C(c3c[nH]c4ccccc34)C(=O)NC1=O)cn2CCCN(C)C,6,1,2,-1,0,-2,4,2,,
O=C1NC(=O)C(c2cn(CCCO)c3ncccc23)=C1c1cnccn1,98,99,41,45,63,55,83,65,82,92
O=C1NC(=O)C(c2cn(CCCn3ccnc3)c3ccccc23)=C1Nc1ccccc1,8,1,3,1,0,-1,5,2,62,78
O=C(CCCc1ccc(-c2ccccc2F)cc1)Nc1ccc(O)cc1,90,89,111,129,97,86,104,96,91,59
Nc1n[nH]c2nc3ccccc3nc12,118,87,65,54,93,77,83,71,90,97
Cc1cc(C)c(/C=C2\C(=O)Nc3ccccc32)[nH]1,51,11,26,5,27,4,38,17,79,98
CSc1nc(-c2ccc(F)cc2)c(-c2ccnc(NC(C)c3ccccc3)c2)[nH]1 (stereo not given),82,74,81,50,40,42,86,69,-1,0
O=C(Nc1ccc(Cl)cc1)c1ccccc1NCc1ccncc1,129,,,,,,,,,
Nc1ncnc2c1c(-c1ccc(Oc3ccccc3)cc1)cn2C1CCCC1,123,39,65,37,106,69,91,76,86,63
NC(=O)c1ccc(-c2nc(-c3ccc4c(c3)OCCO4)c(-c3ccccn3)[nH]2)cc1,,,56,53,,,90,,77,37
O=C(NC(NC(=S)Nc1ccc(F)c([N+](=O)[O-])c1)C(Cl)(Cl)Cl)C(c1ccccc1)c1ccccc1 (stereo not given),,,,,,,80,94,,
N#C/C(=C\c1ccc(O)c(O)c1)C(=O)NCc1ccccc1,,102,67,45,122,,,,72,102
CC(C)[C@H](CO)Nc1nc(Nc2cc(N)cc(Cl)c2)c2ncn(C(C)C)c2n1,32,6,,,,,18,6,,95
O=C(O)/C=C/c1cc(Br)c(Br)c(Br)c1Br,110,89,59,43,,,,,77,90
O=c1c(-c2ccc(F)cc2)c(-c2ccncc2)[nH]n1-c1ccc(Cl)cc1,,,,,,,,,3,0
COc1cc2ncnc(Nc3cccc(Cl)c3)c2cc1OC,,,102,59,87,47,123,64,56,25
O=S(=O)(c1cccc2cnccc12)N1CCCNCC1,84,47,,,,,85,49,,
O=c1cc(N2CCOCC2)oc2c(-c3ccccc3)cccc12,138,,69,55,,,,,,
O=C1Cc2c([nH]c3ccc(Br)cc23)-c2ccccc2N1,78,77,,,12,9,,,,
Nc1nccc(-c2c(-c3ccc(F)cc3)ncn2C2CCNCC2)n1,,,54,36,83,50,,70,,
CCN1/C(=C/C(C)=O)Sc2ccc(OC)cc21,,,,,77,57,,,,

SMILES,residual activity [1] [%],residual activity [2] [%],residual activity [3] [%],residual activity [4] [%],residual activity [5] [%],residual activity [6] [%],residual activity [7] [%],residual activity [8] [%],residual activity [9] [%],residual activity [10] [%]
Cn1sc(=O)n(Cc2ccccc2)c1=O,,,49,65,99,97,95,93,87,87
CC(C)N(CCC(=O)c1ccc2ccccc2c1)Cc1ccccc1,,,54,52,,,,,81,79
N#Cc1c(NC(=O)c2cccc3ccccc23)sc2c1CCCC2,,94,49,51,,,92,90,,
Fc1ccc(-c2nc3n(c2-c2ccncc2)CCS3)cc1,73,81,64,52,,,,92,16,3
CCOc1nc(NC(=O)Cc2cc(OC)ccc2OC)cc(N)c1C#N,,,,,,71,,,,
CCOC(=O)c1c(C)[nH]c(/C=C2\C(=O)Nc3ccccc32)c1C,,,88,75,72,77,88,90,,
O=C(c1ccccc1)c1ccc(N2CCOCC2)cc1O,96,85,45,38,,,,130,79,83
COc1cc2nccc(Oc3ccc(NC(=S)NC(=O)c4ccccc4C)cc3)c2cc1OC,96,81,70,19,,,88,123,82,68
Nc1ncnc2c1cnn2-c1ccccc1,,88,,,,84,,,83,
O=C1Nc2ccccc2/C1=C\c1c(Cl)[nH]c2ccccc12,,,60,25,,44,51,33,,45
N#C/C(=C1/Nc2ccccc2S1)c1ccnc(NCCc2cccnc2)n1,,,,,,,63,63,76,41
O=C1Cc2c([nH]c3ccc([N+](=O)[O-])cc23)-c2ccccc2N1,,,56,34,38,22,64,38,,
COc1ccc(Cl)cc1NC(=O)Nc1cc(C)nc2ccccc12,,,,,,,,,82,91
O=C(Nc1nc2ccccc2n1CCN1CCOCC1)c1cccc([N+](=O)[O-])c1,,,104,83,,,108,80,,
CN([C@@H](Cc1ccc(OS(=O)(=O)c2cccc3cnccc23)cc1)C(=O)N1CCN(c2ccccc2)CC1)S(=O)(=O)c1cccc2cnccc12,,,,,99,99,,,,
NCCNc1ncc(C(N)=O)c(Nc2cccc(C(F)(F)F)c2)n1,116,59,,35,82,29,,,,
COc1ccc(-c2cnc3c(-c4ccsc4)cnn3c2)cc1,,,67,51,,,100,136,81,
CC(C)(C)c1nc2c3ccc(F)cc3c3c(=O)[nH]ccc3c2[nH]1,65,55,,,25,7,42,37,73,69
O=C1C(Cl)=C(N2C(=O)CCC2=O)C(=O)c2ccccc21,120,131,73,75,,,92,99,86,92
CCCCc1c(-c2ccc(O)cc2)[nH]c2nccnc12,,,42,29,68,44,86,84,100,88
NC(=O)c1cccc(-c2cc(Nc3ccc(OC(F)(F)F)cc3)ncn2)c1,,94,57,40,,,,,,

# Source: ChEMBL document CHEMBL2218924, “A broad activity screen in support of a chemogenomic map for kinase signalling research and drug discovery” (Biochem J, 2013)
